# Reference: PubChem BioAssay (NCATS)
# Records with an inconclusive call do not appear. Entries that show only a call come without a potency. A number with no mark means an inactive call. Active and inactive are the calls of the source. The call rests on the fitted dose curve; in most records, active means well fitted curve in the direction sought with a large enough effect; inconclusive means small, poorly fitted or top-dose-only effect, or another doubt; inactive means no such curve, though single readings can be large; an effect the other way counts as inactive or inconclusive.
# Assays:
# C33A = assay: Primary qHTS to identify gynecologic anti-cancer compounds using libraries of approved drugs and bioactive compounds (AID 1345084); settings: Gynecologic cancer cell panel viability, ATPlite luminescence, 48 h; series mostly up to 57.5 µM; further: nearly all actives have a fitted effect of over 55% in size
# How it was run: (§1)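 48 h compound exposure at 37 C, 5% CO2; five-point qHTS. ATPlite luminescence readout of cell ATP.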
# CAOV3 = assay: as above; settings: Gynecologic cancer cell panel viability, ATPlite luminescence, 48 h; series mostly up to 57.5 µM
# How it was run: as §1
# Es-2 = assay: as above; settings: Gynecologic cancer cell panel viability, ATPlite luminescence, 48 h; series mostly up to 57.5 µM
# How it was run: as §1
# HeLa = assay: as above; settings: Gynecologic cancer cell panel viability, ATPlite luminescence, 48 h; series mostly up to 57.5 µM
# How it was run: as §1
# Hek293T = assay: as above; settings: Gynecologic cancer cell panel viability, ATPlite luminescence, 48 h, control line for the selectivity index; series mostly up to 57.5 µM
# How it was run: as §1
# JEG-3 = assay: as above; settings: Gynecologic cancer cell panel viability, ATPlite luminescence, 48 h; series mostly up to 57.5 µM
# How it was run: as §1
# Tov-21-G = assay: as above; settings: Gynecologic cancer cell panel viability, ATPlite luminescence, 48 h; series mostly up to 57.5 µM
# How it was run: as §1
# Tov112D = assay: as above; settings: Gynecologic cancer cell panel viability, ATPlite luminescence, 48 h; series mostly up to 57.5 µM
# How it was run: as §1
# PA-1 = assay: as above; settings: Gynecologic cancer cell panel viability, ATPlite luminescence, 48 h; series mostly up to 57.5 µM
# How it was run: as §1
# SKOV3 = assay: as above; settings: Gynecologic cancer cell panel viability, ATPlite luminescence, 48 h; series mostly up to 57.5 µM
# How it was run: as §1
# OV90 = assay: as above; settings: Gynecologic cancer cell panel viability, ATPlite luminescence, 48 h; series mostly up to 57.5 µM
# How it was run: as §1
# CASKI = assay: as above; settings: Gynecologic cancer cell panel viability, ATPlite luminescence, 48 h; series mostly up to 57.5 µM
# How it was run: as §1
# [1] = qHTS assay to identify inhibitors of the type 1 interferon - major histocompatibility complex class I in skeletal muscle: Counter screen cell viability and HiBit confirmation (AID 1347412); settings: iHSKM muscle cells + IFN-b, HiBiT or CellTiter-Glo, 24 h; Viability; further: nearly all actives have a fitted effect of over 60% in size
# How it was run: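 Duplicate plates, pinned identically: one read for HiBiT-tagged endogenous HLA-B luminescence, the other for ATP-content viability via CellTiter Glo. Cells were genome-engineered human myoblasts given 4 ng/ml IFN-b; compounds 12-pt, 1:3 from 46 uM final; 24 hr exposure.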
# Potency means the concentration at half of the fitted maximal effect.
structure (smiles),measurement,setting,value
COc1ccc(-c2cnc3ccc(NCc4ccc(S(N)(=O)=O)cc4)nn23)cc1OC,Potency,C33A,inactive
same,Potency,CAOV3,inactive
same,Potency,Es-2,inactive
same,Potency,HeLa,inactive
same,Potency,Hek293T,inactive
same,Potency,JEG-3,inactive
same,Potency,Tov-21-G,inactive
same,Potency,Tov112D,inactive
C=C1C(=O)O[C@@H]2/C=C(\C)C(=O)/C=C/[C@](C)(O)C[C@@H](OC(=O)C(C)C)[C@@H]12,Potency,C33A,8.91 µM (active)
same,Potency,CAOV3,2.82 µM (active)
same,Potency,Es-2,3.16 µM (active)
same,Potency,Hek293T,4.47 µM (active)
same,Potency,PA-1,4.47 µM (active)
same,Potency,SKOV3,5.62 µM (active)
same,Potency,Tov-21-G,3.98 µM (active)
same,Potency,Tov112D,15.8 µM (active)
C/C=C1\[C@H](O[C@@H]2O[C@H](CO)[C@@H](O)[C@H](O)[C@H]2O)OC=C2C(=O)OCCc3ccc(O)c(c3)Oc3ccc(cc3)CCOC(=O)C[C@H]21,Potency,C33A,inactive
same,Potency,CAOV3,inactive
same,Potency,Es-2,inactive
same,Potency,HeLa,inactive
same,Potency,Hek293T,inactive
same,Potency,OV90,inactive
same,Potency,PA-1,inactive
same,Potency,Tov-21-G,inactive
same,Potency,Tov112D,inactive
CC(C)=CCC[C@](C)(O)[C@H]1CC[C@]2(C)[C@@H]1[C@H](O)CC1[C@@]3(C)CC[C@H](O)C(C)(C)[C@@H]3[C@@H](O[C@@H]3O[C@H](CO)[C@@H](O)[C@H](O)[C@H]3O[C@@H]3O[C@H](CO)[C@@H](O)[C@H](O)[C@H]3O)C[C@]12C (stereo partly specified),Potency,C33A,inactive
same,Potency,CASKI,inactive
same,Potency,Es-2,inactive
same,Potency,HeLa,inactive
same,Potency,Hek293T,inactive
same,Potency,JEG-3,inactive
same,Potency,OV90,inactive
same,Potency,PA-1,inactive
same,Potency,SKOV3,inactive
same,Potency,Tov-21-G,inactive
same,Potency,Tov112D,inactive
O=C(O[C@H]1[C@@H]2C=CO[C@@H](O[C@@H]3O[C@H](CO)[C@@H](O)[C@H](O)[C@H]3O)[C@@H]2[C@@]2(CO)O[C@@H]12)c1ccccc1,Potency,C33A,inactive
same,Potency,CASKI,inactive
same,Potency,Es-2,inactive
same,Potency,HeLa,inactive
same,Potency,Hek293T,inactive
same,Potency,JEG-3,inactive
same,Potency,OV90,inactive
same,Potency,PA-1,inactive
same,Potency,SKOV3,inactive
same,Potency,Tov-21-G,inactive
same,Potency,Tov112D,inactive
CC1(C)CC(NC(=O)C(=O)Nc2ccc(Br)cc2)CC(C)(C)N1,Potency,C33A,inactive
same,Potency,CAOV3,inactive
same,Potency,HeLa,14.1 µM (active)
same,Potency,JEG-3,inactive
same,Potency,OV90,inactive
Cc1ccc(NC(=O)c2ccc(CN3CC[C@H](N(C)C)C3)c(C(F)(F)F)c2)cc1Nc1nccc(-c2cncnc2)n1,Potency,C33A,inactive
same,Potency,CAOV3,inactive
same,Potency,HeLa,inactive
same,Potency,Hek293T,inactive
same,Potency,JEG-3,inactive
same,Potency,OV90,5.01 µM (active)
same,Potency,SKOV3,inactive
same,Potency,Tov-21-G,inactive
same,Potency,Tov112D,inactive
COc1cc2c(NC3CCN(CC4CCCCC4)CC3)nc(N3CCCN(C(C)C)CC3)nc2cc1OCCCN1CCCCC1,Potency,C33A,14.1 µM (active)
same,Potency,CAOV3,3.98 µM (active)
same,Potency,Es-2,3.98 µM (active)
same,Potency,Hek293T,20 µM (active)
same,Potency,JEG-3,5.62 µM (active)
same,Potency,OV90,3.16 µM (active)
same,Potency,PA-1,5.62 µM (active)
same,Potency,SKOV3,3.98 µM (active)
same,Potency,Tov-21-G,20 µM (active)
same,Potency,Tov112D,7.94 µM (active)
same,Potency,[1],24.9 µM (active)
COC(=O)Cc1cc2c(c([N+](=O)[O-])c1)N(C(=O)CC[C@H](N)C(=O)O)CC2,Potency,C33A,inactive
same,Potency,CAOV3,inactive
same,Potency,Es-2,inactive
same,Potency,HeLa,inactive
same,Potency,Hek293T,inactive
same,Potency,JEG-3,inactive
same,Potency,OV90,inactive
same,Potency,PA-1,inactive
same,Potency,SKOV3,inactive
same,Potency,Tov-21-G,inactive
same,Potency,Tov112D,inactive
CC(=O)OC1C[C@]2(C)C(O)CC(C)=C[C@H](OC(=O)c3ccc(O)cc3)C2[C@]1(O)C(C)C (stereo partly specified),Potency,C33A,inactive
same,Potency,CASKI,inactive
same,Potency,Es-2,inactive
same,Potency,HeLa,inactive
same,Potency,Hek293T,inactive
same,Potency,JEG-3,inactive
same,Potency,OV90,inactive
same,Potency,PA-1,inactive
same,Potency,SKOV3,inactive
same,Potency,Tov-21-G,inactive
same,Potency,Tov112D,inactive
Cc1ccc(S(=O)(=O)Cc2nc(-c3ccc(C(=O)NCc4cccnc4)cc3)oc2C)cc1,Potency,C33A,inactive
same,Potency,CAOV3,inactive
same,Potency,JEG-3,inactive
same,Potency,OV90,inactive
CC(=O)N[C@H]1[C@H](O[C@H]2CC[C@@]3(C)C(CC[C@]4(C)C3CC=C3C5CC(C)(C)CC[C@]5(C(=O)O)[C@H](O)C[C@]34C)C2(C)C)O[C@H](CO[C@@H]2OC[C@H](O)[C@H](O)[C@H]2O[C@@H]2OC[C@@H](O)[C@H](O)[C@H]2O)[C@@H](O)[C@@H]1O (stereo partly specified),"activity change, negative = cytotoxicity",C33A,-5.03% [at 11.6 µM]
same,"activity change, negative = cytotoxicity",CASKI,-1.03% [at 11.6 µM]
same,"activity change, negative = cytotoxicity",Es-2,-1.64% [at 11.6 µM]
same,"activity change, negative = cytotoxicity",HeLa,-4.4% [at 11.6 µM]
same,"activity change, negative = cytotoxicity",Hek293T,3.72% [at 11.6 µM]
same,"activity change, negative = cytotoxicity",JEG-3,4.23% [at 11.6 µM]
same,"activity change, negative = cytotoxicity",OV90,9.62% [at 11.6 µM]
same,"activity change, negative = cytotoxicity",PA-1,3.95% [at 11.6 µM]
same,"activity change, negative = cytotoxicity",SKOV3,10.7% [at 11.6 µM]
same,"activity change, negative = cytotoxicity",Tov-21-G,-0.0551% [at 11.6 µM]
same,"activity change, negative = cytotoxicity",Tov112D,-18.9% [at 11.6 µM]
NC(=O)[C@H]1CCS[C@@H]2C[C@]3(CCCN3C(=O)Cc3ccc(NC(=O)COc4ccc(Cl)cc4Cl)cc3)C(=O)N12,Potency,C33A,inactive
same,Potency,CAOV3,inactive
same,Potency,Es-2,inactive
same,Potency,HeLa,31.6 µM (active)
same,Potency,OV90,inactive
same,Potency,PA-1,15.8 µM (active)
C[C@H](Oc1ccc(S(C)(=O)=O)cc1C(=O)N1CCN(c2ncc(C(F)(F)F)cc2F)CC1)C(F)(F)F,Potency,C33A,inactive
same,Potency,CASKI,inactive
same,Potency,Es-2,inactive
same,Potency,HeLa,inactive
same,Potency,Hek293T,inactive
same,Potency,JEG-3,inactive
same,Potency,OV90,inactive
same,Potency,PA-1,inactive
same,Potency,SKOV3,inactive
same,Potency,Tov-21-G,inactive
same,Potency,Tov112D,inactive
